# According to PubChem BioAssay (NCI):
# Values joined by “and” are separate entries in the source; they are usually repeats but may differ in a detail not shown here. Equal values may be shown once. Compounds without any hit were thinned out: in the full panel of roughly 83,000, 20% have a hit.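 The endpoint reported here, percent growth, reads 100 for growth as untreated, 0 for no net growth and -100 for all cells dead.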 Active and inactive are the calls of the source. Rule for the calls: active = growth percent below 10; inactive = the rest.
# Test system: MDA-MB-468 breast
# Assay: NCI-60 one-dose screen, 48 h (100 = growth as untreated, 0 = no growth, -100 = all killed)
# Conditions: 10 µM unless noted
row,SMILES,growth
1,CN(C)CCCNC(=O)c1cncnc1Nc1ccc2c(ccn2Cc2cccc(F)c2)c1,52.6% (inactive)
2,Nc1nc2c(c3cnccc13)C(c1ccc(Cl)c(Cl)c1)Cc1cnccc1-2 (centres undefined),-42.2% (active)
3,BrC1CC(Br)c2c1c1c(c3c2C(Br)CC3Br)C(Br)CC1Br (centres undefined),79% (inactive)
4,C/C(Cc1ccc(Cl)cc1)=C(/c1ccccc1)c1ccc(OCCN)cc1,97.2% (inactive)
5,Oc1c(Cl)cc(Cl)cc1Sc1cc(Cl)cc(Cl)c1O,84% (inactive) and -2.78% (active) and 67.9% (inactive)
6,CCCCCn1c(C)cc(/C=C\c2ccc3cc(C)ccc3[n+]2C)c1C,-82.4% (active)
7,COc1ccc(C(=O)C2CC2c2ccc(Cl)cc2)cc1 (centres undefined),98.3% (inactive)
8,C=C1c2c(C)nn(-c3ccc(OC)cc3)c2N(C)C23C[C@@H]1C1(C)c4c(C)nn(-c5ccc(OC)cc5)c4N(C)C(C)(C[C@H]12)C3 (some centres undefined),31.9% (inactive)
9,Fc1c[c-]c(-c2ccccn2)c(F)c1.Fc1c[c-]c(-c2ccccn2)c(F)c1.[Cl][Pt+].[Cl][Pt+].c1ccc([PH+](C[PH+](c2ccccc2)c2ccccc2)c2ccccc2)cc1,-2.28% (active)
10,N#CC1=C(N)Oc2c(sc3c(Br)cccc23)C1c1ccc(F)cc1 (centres undefined),11% (inactive)
11,COc1nc(OC)nc(-c2cc(C(=O)c3ccc(Br)cc3)n3cc(C)cc(C)c23)n1,51% (inactive)
12,O=C(NCCNc1nccc(Nc2ccc(S(=O)(=O)Nc3ccccn3)cc2)n1)c1cccc([N+](=O)[O-])c1,105% (inactive)
13,O=C(Nc1cccc(NC(=O)C2CCCCC2)c1)c1ccccn1,116% (inactive)
14,Cc1nn(-c2ccccc2)c2c1oc(=O)c1cc(Cl)ccc12,98.7% (inactive)
